Records with an inconclusive call do not appear. Activity calls are given as the source filed them. Unless noted, the call rests on the fitted dose curve; in most records, active means well fitted curve in the direction sought with a large enough effect; inconclusive means small, poorly fitted or top-dose-only effect, or another doubt; inactive means no such curve, though single readings can be large; an effect the other way counts as inactive or inconclusive.

The values below come from PubChem BioAssay (NCATS).

Test [1] concerns the target Lysosomal acid glucosylceramidase (Homo sapiens) (UniProt P04062). The test is described as follows: Glucocerebrosidase-p2 (AID 348; in the data active means potency below about 10 µM; further: potency means the concentration at half of the fitted maximal effect). Conditions: purified GBA, blue fluorogenic substrate, 40 min. The essentials: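 Normal human glucocerebrosidase (0.2 nM) with blue fluorogenic substrate (80 uM final) in citrate/phosphate pH 5.9 with 10mM sodium taurocholate, 0.01% tween-20; 40 min RT, NaOH/glycine stop; fluorescence Ex 365/Em 440; AC50 from a titration from 0.6 nM upwards.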

The nature of test [2]: AP1 Signaling Pathway (AID 357; active means well fitted curve in either direction with a large enough effect, not every such curve was filed as active;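 further: ME-180 reporter cells stimulated with EGF at its EC50 level; on the % scale 0 is the no-effect control and ±100 the full control effect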). An outline of the steps:
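A ratiometric CCF4 readout (405 nm excitation; 460 and 530 nm emission) quantified AP-1-driven beta-lactamase in ME-180 cells after 5 h with compound and EC50 EGF; AC50 values were derived for activators and inhibitors.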

Test [3] can be described thus: Stat Signaling Pathway (AID 446; active means well fitted curve in either direction with a large enough effect, not every such curve was filed as active;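 further: ME-180 cervical cancer cells given 40 pM IL-6 alongside compound; SIE-controlled beta-lactamase reporter measured as 460/530 nm FRET emission ratio; on the % scale 0 is the no-effect control and ±100 the full control effect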). The essentials:
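Compound effects on IL-6-induced STAT reporter activity were measured in ME-180 cells. After overnight culture, cells were co-treated with 40 pM IL-6 for 5 hrs before beta-lactamase substrate loading at room temperature.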

For test [4], the target named is Glucocorticoid receptor (Homo sapiens) (UniProt P04150). The test is described as follows: GR-EFC Redistribution (AID 451; calls by dose curve; further: potency means the concentration at half of the fitted maximal effect). Conditions: CHO-K1 GR-EFC translocation, beta-gal luminescence, 2 h. An outline of the steps:
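Translocation of GR-ED fusion to nuclear EA restores b-gal, read by luminescence after 1 h room-temperature detection. Engineered CHO-K1 biosensor cells, 1,000/well, exposed 2 h at 37 C to titrations up to 46 uM final.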

Test [5] deals with Mitogen-activated protein kinase 10 (Mus musculus) (UniProt Q61831). The test is described as follows: JNK3 AlphaScreen Assay (AID 530; active means well fitted curve in either direction with a large enough effect, not every such curve was filed as active;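 further: kinase came from lysate of stimulated human HepG2 cells; signal reports phosphorylation of biotinylated GST-cJun 1-79 at Ser73 with 10 µM ATP; on the % scale 0 is the no-effect control and ±100 the full control effect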). The essentials: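 Kinase buffer: 20 mM Tris-HCl pH 7.6, 10 mM MgCl2, 1 mM DTT, 0.1 mM Na3VO4, 0.01% Tween-20; ATP 10 uM. Substrate biotin-GST-cJun(1-79), enzyme from activated HepG2 lysates. Detection by Ser73 phospho-antibody AlphaScreen.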
On the technique in general: Bead proximity is the source of the signal in Alpha formats.

Test [6] deals with 3',5'-cyclic-AMP phosphodiesterase 4B (Homo sapiens) (UniProt Q07343). The test is described as follows: qHTS Assay for Inhibitors of PDE-IV (AID 607; active means well fitted activation curve with a large enough effect in the main read-out, with a control signal flat, not every such curve was filed as active; further: % of control where 0% means no effect). An outline of the steps: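 ACTOne HEK293 cells carry a modified cAMP-gated CNG channel and express endogenous PDE4; plated 1000 cells/well, compounds up to 22.9 uM final. Membrane-potential dye fluorescence (ex 535/em 590) was read; parental cells received 10 uM forskolin + 100 uM RO 20-1724.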
For orientation: In qHTS, concentration-response curves come from the screen itself.

Test [7] concerns the target Cytochrome P450 3A4 (Homo sapiens) (UniProt P08684). The test is described as follows: qHTS Assay for Activators of Cytochrome P450 3A4 (AID 885). Further: nearly all actives have a fitted effect of over 65% in size. The essentials:
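CYP3A4 activity: Luciferin-PPXE O-dealkylation, 25uM substrate, 200mM KPO4, RT throughout. Read-out is luciferase luminescence; higher values reflect activation.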

Test [8] in a line: Counterscreen qHTS for small molecule stabilizers of the endoplasmic reticulum resident proteome: GLuc-NoTag assay (AID 1508627).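 Further: SH-SY5Y cells given compound then 100 nM thapsigargin to empty ER calcium; 0% = thapsigargin alone and -100% = DMSO vehicle control.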 An outline of the steps:
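Counterscreen line: SH-SY5Y-GLuc-NoTag cells, treated with compound 19 hr before a 4 hr, 100 nM thapsigargin calcium depletion. Secreted Gaussia luciferase in the medium was measured by luminescence after coelenterazine was added (0.07x final), with cells unlysed.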

A short description of test [9]: Confirmatory qHTS for small molecule stabilizers of the endoplasmic reticulum resident proteome: Secreted ER Calcium Modulated Protein (SERCaMP) assay (AID 1508628). Further: nearly all actives have a fitted effect of over 40% in size. Further: potency means the concentration at half of the fitted maximal effect. An outline of the steps:
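GLuc-SERCaMP-expressing SH-SY5Y cells, pretreated 16 h with compound, are challenged with thapsigargin to empty ER calcium stores; after 4 h, coelenterazine is added directly to the medium and luminescence is imaged.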

The target in test [10] is Cytochrome P450 1A2 (Homo sapiens) (UniProt P05177). Description: p450-cyp1a2 (AID 410; calls by dose curve; further: potency means the concentration at half of the fitted maximal effect;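 on activity change, negative = inhibition: -100% = full effect of reference inhibitor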). The essentials: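 20nM CYP1A2, 100uM Luciferin-ME (=Km), 100mM KPO4; cpd 10 min RT; +NADPH regen, 60 min RT; stop/detect 20 min; luminescence. Normalized to furafylline 57 uM = full inhibition.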
Test [11] in a line: NFAT Signaling Pathway (AID 444; active means well fitted curve in either direction with a large enough effect, not every such curve was filed as active;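 further: carbachol stimulus at about its EC50 of 1 µM final; on the % scale 0 is the no-effect control and ±100 the full control effect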). To be noted: Jurkat NFAT-bla M1, carbachol, beta-lactamase ratio, 5 h; at 7.69 µM (top of the series). The essentials:
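Read-out: CCF4 FRET ratio (460 nm/530 nm) after 1 h RT dye loading, used for %activity and AC50 from titration series. Cells: Jurkat NFAT-β-lactamase/M1 line, treated with compound plus 1 uM carbachol for 5 h, 37 °C.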

Test [12] is described as follows: qHTS Assay for Lipid Storage Modulators (AID 1519; calls by dose curve). To be noted: Drosophila S3 cells, BODIPY lipid droplet/cell ratio, laser cytometry, cells loaded with oleic acid; for activity change, negative = inhibition: at 57.5 µM (top of the series). The essentials:
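Cells seeded at 5,000 per well were treated with compounds over a concentration series and loaded with oleic acid (400 uM, as added). Lipid droplet fluorescence (488 nm excitation, 500-530 nm channel) was read by laser-scanning cytometry and normalized to 20 uM Triacsin C.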

A short description of test [13]: Primary qHTS for small molecule stabilizers of the endoplasmic reticulum resident proteome: Secreted ER Calcium Modulated Protein (SERCaMP) assay (AID 1508630). Further: on the % scale 0 is the no-effect control and ±100 the full control effect. An outline of the steps:
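The SH-SY5Y reporter protocol was run at 3 concentrations up to 38.3 uM (primary) or 11 concentrations (follow-up): 16 h compound, 100 nM thapsigargin for 4 h, then extracellular luciferase luminescence.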

Test [14] addresses Calcium and integrin-binding protein 1 (Homo sapiens) (UniProt Q99828). Description: Primary qHTS for Identification of Calcium Integrin Binding Protein 1 (CIB1) Competitor (AID 1508620). The essentials: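 CIB1-GST (1 uM final) and compound incubated 15 min at room temperature before adding FITC-alphaIIb peptide tracer (100 nM final). Competition for binding read by fluorescence polarization (ex 480, em 540) after another 15 min at room temperature.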

A short description of test [15]: Confirmation and Secondary Assay for Modulators of Hemoglobin Beta Chain Splicing at IVS2 654 locus (AID 910).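 Further: HeLa cells stably carrying EGFP split by mutant beta-globin IVS2-654 intron; per-well total GFP intensity by laser scanning cytometry after 2-day treatment; % of control where 0% means no effect.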 An outline of the steps: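 Readout: per-well total peak green fluorescence (488 nm ex, 500–520 nm em) from objects 5–250 µm, reflecting correct splicing of an EGFP-654 reporter. Compounds were applied for 2 days at 37 °C to overnight-plated HeLa EGFP-654 cells; controls were DMSO and 500 nM IVS2-654 PNA.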

Test [16] can be described thus: Confirmation and Secondary Assay for Modulators of Hemoglobin Beta Chain Splicing at IVS2 705 locus (AID 930).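 Further: HeLa cells stably expressing the EGFP-705 splicing reporter; GFP fluorescence per well restored by corrected splicing of the IVS2-705 intron in EGFP; % of control where 0% means no effect.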 The essentials: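 Per-well GFP, captured at 1 x 8 µm resolution with 488 nm excitation, served as the read-out for HeLa EGFP-705 cells incubated 2 days with test compound versus DMSO.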
Setting [17] is: measured here: cell count channel max response.
Setting [18] is: measured here: lipid channel max response.

Cytochrome P450 1A2 (Homo sapiens), sequence (P05177 whole entry, looked up): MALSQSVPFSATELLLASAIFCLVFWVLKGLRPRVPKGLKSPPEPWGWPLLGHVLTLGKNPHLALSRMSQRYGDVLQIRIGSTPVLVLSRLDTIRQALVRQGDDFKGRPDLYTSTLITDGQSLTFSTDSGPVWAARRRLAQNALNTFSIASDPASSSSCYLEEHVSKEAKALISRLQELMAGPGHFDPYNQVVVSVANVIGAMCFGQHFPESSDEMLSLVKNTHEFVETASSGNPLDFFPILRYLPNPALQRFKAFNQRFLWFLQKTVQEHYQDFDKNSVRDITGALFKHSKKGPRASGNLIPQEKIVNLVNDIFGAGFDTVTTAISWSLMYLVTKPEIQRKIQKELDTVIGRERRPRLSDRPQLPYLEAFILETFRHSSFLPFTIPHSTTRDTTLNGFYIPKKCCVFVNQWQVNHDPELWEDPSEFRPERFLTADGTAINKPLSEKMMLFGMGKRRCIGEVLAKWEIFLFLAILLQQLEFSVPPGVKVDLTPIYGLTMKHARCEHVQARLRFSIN
Glucocorticoid receptor (Homo sapiens), sequence (P04150 whole entry, looked up, the tested form may be a part): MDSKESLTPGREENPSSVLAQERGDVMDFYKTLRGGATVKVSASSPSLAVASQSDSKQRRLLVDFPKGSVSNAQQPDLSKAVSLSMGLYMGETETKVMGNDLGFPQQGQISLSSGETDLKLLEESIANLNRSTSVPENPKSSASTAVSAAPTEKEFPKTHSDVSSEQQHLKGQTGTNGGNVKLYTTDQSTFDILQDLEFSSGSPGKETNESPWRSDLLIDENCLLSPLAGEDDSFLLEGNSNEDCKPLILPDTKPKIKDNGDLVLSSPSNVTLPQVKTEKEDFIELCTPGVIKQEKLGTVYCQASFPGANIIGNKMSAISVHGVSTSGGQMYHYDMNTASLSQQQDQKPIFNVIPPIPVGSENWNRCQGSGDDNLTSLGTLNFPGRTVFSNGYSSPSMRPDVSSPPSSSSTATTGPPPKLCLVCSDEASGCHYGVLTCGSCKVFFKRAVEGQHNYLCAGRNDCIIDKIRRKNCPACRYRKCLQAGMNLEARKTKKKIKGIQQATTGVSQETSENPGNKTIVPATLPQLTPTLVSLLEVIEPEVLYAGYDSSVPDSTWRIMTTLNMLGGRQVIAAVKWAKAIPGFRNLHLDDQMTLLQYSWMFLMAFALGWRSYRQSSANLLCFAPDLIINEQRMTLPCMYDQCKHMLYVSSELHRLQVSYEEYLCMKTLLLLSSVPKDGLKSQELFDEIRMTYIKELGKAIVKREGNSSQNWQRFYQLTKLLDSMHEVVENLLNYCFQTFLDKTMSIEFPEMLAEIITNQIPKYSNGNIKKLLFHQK
Cytochrome P450 3A4 (Homo sapiens), sequence (P08684 whole entry, looked up): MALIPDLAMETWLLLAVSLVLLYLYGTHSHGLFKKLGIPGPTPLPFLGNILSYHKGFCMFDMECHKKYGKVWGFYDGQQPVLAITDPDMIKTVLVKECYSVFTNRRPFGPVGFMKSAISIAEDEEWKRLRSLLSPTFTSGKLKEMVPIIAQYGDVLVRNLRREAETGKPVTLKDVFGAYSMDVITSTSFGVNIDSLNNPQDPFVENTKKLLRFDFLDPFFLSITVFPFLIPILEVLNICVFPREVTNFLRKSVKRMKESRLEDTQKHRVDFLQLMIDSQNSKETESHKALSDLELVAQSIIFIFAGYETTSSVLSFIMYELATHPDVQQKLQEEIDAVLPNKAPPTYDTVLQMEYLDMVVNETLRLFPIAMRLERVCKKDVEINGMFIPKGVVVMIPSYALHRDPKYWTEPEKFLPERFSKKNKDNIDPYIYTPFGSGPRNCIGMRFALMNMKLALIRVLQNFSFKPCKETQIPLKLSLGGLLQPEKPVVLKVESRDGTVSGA
3',5'-cyclic-AMP phosphodiesterase 4B (Homo sapiens), sequence (Q07343 whole entry, looked up): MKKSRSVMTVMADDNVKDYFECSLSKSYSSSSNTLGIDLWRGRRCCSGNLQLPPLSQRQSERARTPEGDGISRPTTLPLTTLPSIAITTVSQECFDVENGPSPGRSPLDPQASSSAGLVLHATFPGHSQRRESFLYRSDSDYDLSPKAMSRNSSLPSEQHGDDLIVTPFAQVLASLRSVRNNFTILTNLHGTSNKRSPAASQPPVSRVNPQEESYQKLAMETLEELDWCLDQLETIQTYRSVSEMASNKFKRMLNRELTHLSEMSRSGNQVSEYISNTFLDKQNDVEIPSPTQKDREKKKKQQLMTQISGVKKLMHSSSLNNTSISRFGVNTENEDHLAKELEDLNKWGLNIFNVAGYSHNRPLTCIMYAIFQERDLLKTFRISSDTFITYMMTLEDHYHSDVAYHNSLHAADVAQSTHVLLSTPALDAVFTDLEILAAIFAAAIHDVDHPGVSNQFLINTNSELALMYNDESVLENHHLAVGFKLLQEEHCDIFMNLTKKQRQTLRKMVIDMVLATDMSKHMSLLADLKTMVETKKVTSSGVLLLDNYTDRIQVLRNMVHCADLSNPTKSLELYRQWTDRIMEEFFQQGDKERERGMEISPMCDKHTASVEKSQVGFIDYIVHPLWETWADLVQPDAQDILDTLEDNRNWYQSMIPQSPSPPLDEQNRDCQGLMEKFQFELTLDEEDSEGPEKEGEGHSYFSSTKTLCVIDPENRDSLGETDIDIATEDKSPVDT
Lysosomal acid glucosylceramidase (Homo sapiens), sequence (P04062 whole entry, looked up): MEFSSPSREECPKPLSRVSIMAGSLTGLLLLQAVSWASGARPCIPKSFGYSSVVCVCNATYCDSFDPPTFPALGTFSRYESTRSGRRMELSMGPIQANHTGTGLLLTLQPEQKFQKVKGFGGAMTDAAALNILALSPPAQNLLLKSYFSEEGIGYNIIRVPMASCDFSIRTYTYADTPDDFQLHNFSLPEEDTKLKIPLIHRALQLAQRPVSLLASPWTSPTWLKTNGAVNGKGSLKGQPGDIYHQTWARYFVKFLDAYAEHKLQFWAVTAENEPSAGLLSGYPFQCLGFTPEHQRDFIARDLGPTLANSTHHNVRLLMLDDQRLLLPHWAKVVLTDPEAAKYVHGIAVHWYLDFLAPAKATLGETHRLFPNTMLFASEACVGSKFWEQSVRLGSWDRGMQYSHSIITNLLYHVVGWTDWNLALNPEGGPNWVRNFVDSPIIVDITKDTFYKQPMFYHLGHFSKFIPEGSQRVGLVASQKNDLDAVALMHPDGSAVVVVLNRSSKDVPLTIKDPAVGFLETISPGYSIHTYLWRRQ
Calcium and integrin-binding protein 1 (Homo sapiens), sequence (Q99828 whole entry, looked up): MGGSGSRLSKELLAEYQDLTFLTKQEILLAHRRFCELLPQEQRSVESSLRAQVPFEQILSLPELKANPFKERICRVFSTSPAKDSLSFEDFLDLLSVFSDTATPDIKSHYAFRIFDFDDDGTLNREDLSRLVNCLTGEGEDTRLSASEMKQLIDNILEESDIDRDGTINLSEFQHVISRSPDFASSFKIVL

Regarding `COc1ccc(NC(=O)N2CCCC3(CCN(C(=O)Oc4ccccc4)CC3)C2)cc1`, the Potency was > 11.4 µM (inactive) in [1] and > 46 µM (inactive) in [4]. In addition, the outcome in test [2], in test [3], in test [5] and in [8] was inactive. The Potency result in test [6], in test [7] and in [9] was “inactive” in each case.

In the case of `O=C(Oc1ccccc1)N1CCC2(CC1)CN(C(c1ccccc1)c1ccccc1)C2`, the Potency in test [1] is > 11.4 µM (inactive); in [4], > 46 µM (inactive). The result in test [2], in test [3], in test [5] and in test [13] was inactive. Besides, the Potency entry in test [10] and in test [6] was “inactive” throughout. The activity change, negative = inhibition in test [11] was -29.6% (inactive); in test [12], -5.67% (inactive). The max response was -3.18% in test [12] (setting [17]) and -5.43% in test [12] (setting [18]).

For `CC(C)C1C(=O)N2CCC[C@H]2[C@]2(O)O[C@](NC(=O)[C@@H]3C=C4c5cccc6[nH]cc(c56)C[C@H]4N(C)C3)(C(C)C)C(=O)N12` (some centres not stated), the result in test [8] was inactive. In addition, the Potency in [9] was 31.6 µM (active).

For `Cn1c(-c2ccccc2)c(P(=S)(c2ccccc2)c2ccccc2)c2ccccc21`, in test [14], the result was inactive.

Regarding `c1ccc(N2CCCC3(CCNCC3)C2)nc1`, the Potency in [1] was > 11.4 µM (inactive); in test [10] it was 25.1 µM (active); in [4] it was > 46 µM (inactive). The call in test [2], in test [3], in test [5] and in [8] was inactive. Also, the activity change, negative = inhibition is -27% (inactive) in test [11] and 3.94% (inactive) in test [12]. Further, the Potency result in test [7] was “inactive”. Further, the max response was found to be 2.21% in test [12] (setting [17]) and 8.95% in test [12] (setting [18]).

With `COc1ccc(/C=C/C(=O)N2CC3C[C@@H](C2)Cn2c3cccc2=O)cc1OC`, the outcome in test [13] was inactive.

Take `CC(=O)C1=C(O)C2C3c4c[nH]c5cccc(c45)CC3C(C)(C)N2C1=O` (configuration not stated): the Potency result in test [15] and in test [16] was “inactive” throughout. The activity change, negative = inhibition in test [12] was 8.13% (inactive). Also, the max response in [12] (setting [17]) was 15.9%; in test [12] (setting [18]), 22.7%. Besides, the outcome in test [8] was inactive.

In the case of `COC(=O)c1nc(-c2cccc3ccccc23)oc1OC`, the outcome in [14] was inactive.

Take `CCOC(=O)c1ncc2[nH]c3ccc(OCc4ccccc4)cc3c2c1COC`: the result in test [13] was inactive.

For `CCOc1ccc(CCNC(=O)c2cc3cccnc3n2Cc2cccc(C)n2)cc1OCC`, the outcome in [14] was inactive.

As to `c1cc(CN2CCCC3(CCNCC3)C2)ccn1`, the results for the Potency in test [1] and in [4] were > 11.4 µM (inactive) and > 46 µM (inactive), respectively. Further, the compound was classed as inactive in test [2], in [3], in test [5] and in test [8]. Also, the activity change, negative = inhibition was -14.6% (inactive) in test [11] and 4.72% (inactive) in test [12]. In addition, the Potency result in test [6] and in test [7] was “inactive” each time. Besides, the max response in test [12] (setting [17]) came to 11%; in test [12] (setting [18]), 17.7%.

Take `O=S(=O)(Nc1ccccc1)c1ccc(NCc2ccc(Br)cc2O)cc1`: the result in test [14] was inactive.

As for `c1cnc(N2CCC3(CCNCC3)CC2)nc1`, the Potency is > 11.4 µM (inactive) in test [1] and > 46 µM (inactive) in test [4]. For the same compound, the call in [2], in test [3], in test [5] and in [8] was inactive. In addition, the Potency entry in test [10], in test [6], in test [7] and in test [9] was “inactive” in each case. Further, in test [12], the activity change, negative = inhibition is 5.39% (inactive). The max response is 13.8% in test [12] (setting [17]) and 23.4% in test [12] (setting [18]).
